# From PubChem BioAssay
# Active and inactive are the calls of the source.
# Legend:
# [1] = small molecules captured by biotinylated probe aFSTL3 – biochemical, small-molecule microarray, fluorescence 635/667, stem cell growth factor project, primary screen (AID 1064); details: higher = more signal;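 note: measures binding of the biotinylated anti-FSTL3 antibody to printed compounds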
# [2] = binders from COS7 lysate, DM2A8 probe, primary screen, torsin A project, cell lysate, small-molecule microarray, fluorescence 635/667 (AID 1065); details: higher = more signal, COS7 lysate expressing mutant human TOR1A
# [3] = small molecules captured by biotinylated probe aFGF2 – biochemical, small-molecule microarray, fluorescence 635/667, stem cell growth factor project, primary screen (AID 1067); details: higher = more signal;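 note: measures binding of biotinylated aFGF2 protein to printed compounds on slides; z-score merges feature fluorescence and signal-to-noise across triplicate slides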
# [4] = small molecules captured by biotinylated probe aFGF10 – biochemical, small-molecule microarray, fluorescence 635/667, stem cell growth factor project, primary screen (AID 1071); details: higher = more signal;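 note: score merges 667 nm spot intensity and signal to noise from triplicate slides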
# [5] = molecular target: Neurogenic locus notch homolog protein 2 (Homo sapiens) (UniProt Q04721); assay: small molecules binding Notch2 protein – biochemical, small-molecule microarray, 635 nm fluorescence, stem cell growth factors, primary screen (AID 1073); details: higher = more signal
# Chain of Neurogenic locus notch homolog protein 2 (Homo sapiens) (Q04721 whole entry, looked up, canonical isoform): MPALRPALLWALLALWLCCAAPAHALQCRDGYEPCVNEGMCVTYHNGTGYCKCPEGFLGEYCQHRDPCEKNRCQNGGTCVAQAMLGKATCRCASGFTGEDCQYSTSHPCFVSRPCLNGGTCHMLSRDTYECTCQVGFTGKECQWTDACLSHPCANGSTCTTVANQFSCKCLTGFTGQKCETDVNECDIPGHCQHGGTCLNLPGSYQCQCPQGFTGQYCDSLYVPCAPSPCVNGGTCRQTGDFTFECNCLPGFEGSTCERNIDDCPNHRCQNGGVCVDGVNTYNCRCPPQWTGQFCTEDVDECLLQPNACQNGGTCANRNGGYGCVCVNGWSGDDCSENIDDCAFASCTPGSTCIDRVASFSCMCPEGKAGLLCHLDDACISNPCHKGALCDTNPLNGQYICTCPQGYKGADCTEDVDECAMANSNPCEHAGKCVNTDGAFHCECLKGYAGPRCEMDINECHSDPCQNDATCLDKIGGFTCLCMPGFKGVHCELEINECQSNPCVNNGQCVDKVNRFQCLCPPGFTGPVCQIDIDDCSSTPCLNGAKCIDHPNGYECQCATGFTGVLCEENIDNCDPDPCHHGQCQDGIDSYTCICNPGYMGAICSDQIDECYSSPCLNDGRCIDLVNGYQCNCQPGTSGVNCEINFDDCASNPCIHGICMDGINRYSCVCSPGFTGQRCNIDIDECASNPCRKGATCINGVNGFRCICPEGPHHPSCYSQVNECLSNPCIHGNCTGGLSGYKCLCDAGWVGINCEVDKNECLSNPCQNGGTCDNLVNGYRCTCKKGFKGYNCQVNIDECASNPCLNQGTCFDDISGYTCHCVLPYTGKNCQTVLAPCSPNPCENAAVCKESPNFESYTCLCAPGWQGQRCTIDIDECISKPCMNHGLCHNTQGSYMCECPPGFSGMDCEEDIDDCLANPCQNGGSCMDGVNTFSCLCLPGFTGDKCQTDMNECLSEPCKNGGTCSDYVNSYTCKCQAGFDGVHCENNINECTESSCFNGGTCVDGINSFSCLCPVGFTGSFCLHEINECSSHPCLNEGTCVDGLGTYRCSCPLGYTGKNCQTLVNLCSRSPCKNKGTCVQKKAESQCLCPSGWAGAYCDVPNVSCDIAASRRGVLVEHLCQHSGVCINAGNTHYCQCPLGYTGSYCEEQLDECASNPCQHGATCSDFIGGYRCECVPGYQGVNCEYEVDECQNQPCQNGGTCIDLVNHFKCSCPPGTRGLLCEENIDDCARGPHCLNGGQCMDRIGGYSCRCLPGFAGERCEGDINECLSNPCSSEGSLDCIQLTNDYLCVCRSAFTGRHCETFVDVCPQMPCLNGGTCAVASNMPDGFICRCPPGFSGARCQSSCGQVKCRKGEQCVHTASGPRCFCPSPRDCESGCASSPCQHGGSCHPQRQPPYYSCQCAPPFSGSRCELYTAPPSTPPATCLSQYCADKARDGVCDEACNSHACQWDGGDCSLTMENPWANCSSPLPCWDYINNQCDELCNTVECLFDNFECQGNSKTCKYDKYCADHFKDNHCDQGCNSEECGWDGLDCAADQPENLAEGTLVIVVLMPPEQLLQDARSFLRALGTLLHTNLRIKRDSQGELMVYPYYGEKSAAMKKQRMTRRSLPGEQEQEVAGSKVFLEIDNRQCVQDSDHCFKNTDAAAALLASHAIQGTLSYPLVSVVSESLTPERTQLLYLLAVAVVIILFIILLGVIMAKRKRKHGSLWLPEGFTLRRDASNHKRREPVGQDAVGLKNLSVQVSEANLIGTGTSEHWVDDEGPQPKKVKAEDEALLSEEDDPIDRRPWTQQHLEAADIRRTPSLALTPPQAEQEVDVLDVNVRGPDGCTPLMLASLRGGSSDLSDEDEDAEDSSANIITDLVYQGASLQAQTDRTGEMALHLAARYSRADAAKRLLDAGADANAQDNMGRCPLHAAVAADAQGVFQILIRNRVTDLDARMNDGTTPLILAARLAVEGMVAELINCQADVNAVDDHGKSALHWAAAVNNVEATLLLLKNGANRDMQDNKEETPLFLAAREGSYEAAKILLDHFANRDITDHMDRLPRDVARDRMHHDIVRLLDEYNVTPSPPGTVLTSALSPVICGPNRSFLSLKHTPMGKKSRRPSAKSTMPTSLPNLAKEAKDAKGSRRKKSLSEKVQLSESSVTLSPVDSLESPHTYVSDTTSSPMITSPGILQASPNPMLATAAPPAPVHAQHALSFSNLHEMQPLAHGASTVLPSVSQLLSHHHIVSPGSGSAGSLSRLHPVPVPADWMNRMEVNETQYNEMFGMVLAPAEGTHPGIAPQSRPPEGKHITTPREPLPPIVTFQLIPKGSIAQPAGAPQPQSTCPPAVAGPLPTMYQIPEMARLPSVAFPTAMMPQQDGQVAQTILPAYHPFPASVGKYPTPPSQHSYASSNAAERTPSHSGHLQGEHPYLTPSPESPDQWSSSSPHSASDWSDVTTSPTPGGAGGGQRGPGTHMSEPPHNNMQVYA
# [6] = molecular target: Pro-neuregulin-1, membrane-bound isoform (Homo sapiens) (UniProt Q02297); assay: small molecules binding neuregulin-1 protein – biochemical, small-molecule microarray, fluorescence 635/667, psychiatric disease protein project, primary screen (AID 1075); details: NRG1 binding, 635 nm fluorescence, higher = more signal;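 note: score combines 667 nm spot fluorescence with signal to noise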
# Chain of Pro-neuregulin-1, membrane-bound isoform (Homo sapiens) (Q02297 whole entry, looked up, the tested form may be a part, canonical isoform): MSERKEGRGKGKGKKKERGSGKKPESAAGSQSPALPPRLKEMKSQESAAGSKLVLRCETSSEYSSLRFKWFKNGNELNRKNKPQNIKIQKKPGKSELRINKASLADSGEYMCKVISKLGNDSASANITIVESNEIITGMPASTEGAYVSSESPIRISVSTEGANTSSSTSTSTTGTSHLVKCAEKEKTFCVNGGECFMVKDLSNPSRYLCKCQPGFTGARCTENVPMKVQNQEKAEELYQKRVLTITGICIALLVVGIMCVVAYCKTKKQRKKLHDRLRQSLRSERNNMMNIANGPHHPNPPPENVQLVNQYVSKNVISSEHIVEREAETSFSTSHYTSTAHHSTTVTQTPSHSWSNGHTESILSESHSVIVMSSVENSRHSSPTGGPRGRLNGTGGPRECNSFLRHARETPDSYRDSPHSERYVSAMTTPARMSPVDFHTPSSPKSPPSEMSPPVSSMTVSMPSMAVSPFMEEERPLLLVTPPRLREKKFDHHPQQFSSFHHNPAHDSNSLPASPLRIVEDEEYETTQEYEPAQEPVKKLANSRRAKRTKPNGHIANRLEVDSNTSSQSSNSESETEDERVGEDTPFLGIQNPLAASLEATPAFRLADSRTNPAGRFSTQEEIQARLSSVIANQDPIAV
# [7] = test system: Neuregulin-1 EGF-like domain; assay: small molecules binding NRG1 EGF domain – biochemical, small-molecule microarray, 635 nm fluorescence, primary screen (AID 1081); details: higher = more signal;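 note: binding of the protein to compounds printed on small-molecule microarray slides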
# [8] = FRG1 expression reporter modulators in myotubes – cell-based, C2C12 myotubes, firefly/Renilla luciferase, luminescence, FRG1 inhibition for FSHD, primary screen (AID 1084); details: FRG1 promoter luciferase, higher = more signal, called active from +8 up or from −8 down
# [9] = small molecules captured by biotinylated probe aFST – biochemical, small-molecule microarray, fluorescence 635/667, stem cell growth factor project, primary screen (AID 1086); details: higher = more signal;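 note: score merges 667 nm fluorescence with signal-to-noise of each printed compound spot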
# [10] = binders of probe aHhip on microarray, primary screen, stem cell growth factor project, biochemical, small-molecule microarray, fluorescence 635/667 (AID 1087); details: higher = more signal;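 note: score merges spot fluorescence at 667nm with spot signal to noise ratio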
Compound,composite z-score [1],composite z-score [2],composite z-score [3],composite z-score [4],composite z-score [5],composite z-score [6],composite z-score [7],z-score [8],composite z-score [9],composite z-score [10]
CON=C(C)CCC(=O)OC[C@H]1O[C@H](c2ccccc2)C=C[C@@H]1Oc1ccc(OC)cc1,-0.0269,0.0837,-0.0504,0.111,-0.272,-0.351,-0.0622,1.89 (inactive),0.308,-0.131
CCOC(=O)[C@H](Cc1ccccc1)NC(=O)CCC1CC(OC(=O)NCCc2ccc(F)cc2)CC2(CCCC(COC(=O)NCCc3ccc(Cl)cc3)O2)O1 (stereo not given in full),-0.431,-0.0057,-0.0523,0.248,0.622,0.843,0.872,0.301 (inactive),0.233,0.0623
COC(=O)[C@@H]1CC[C@H](C)[C@@H](c2ccc(C)cc2)N1C(=O)c1ccc(C=NO[C@@H](C)c2cn([C@H](CO)Cc3ccccc3)nn2)cc1,-0.612,-0.0378,-0.0943,0.496,1.11,0.327,0.477,-3.25 (inactive),0.517,0.25
O=C1[C@H]2[C@H]3[C@H](O)[C@H](O)CC(=NOCc4ccccc4)[C@@H]3CC[C@H]2C(=O)N1c1ccc(F)cc1F,1.17,-0.0135,-0.197,0.423,0.104,-0.0591,-0.646,-0.738 (inactive),0.0704,-0.236
CCCNC(=O)OC[C@H]1O[C@H](CCON=Cc2ccc(C(=O)N3[C@H](c4ccc(C)cc4)[C@@H](C)CC[C@H]3C(=O)OC)cc2)C=C[C@@H]1Oc1ccc(OC)cc1,-0.52,0.304,-0.173,0.335,0.458,0.448,0.51,0.868 (inactive),0.598,-0.102
CC(=O)OC[C@H]1O[C@H](CCON=C2[C@H]3CCn4c(=O)n(-c5ccccc5)c(=O)n4[C@H]3[C@H](O)[C@@H]3O[C@H]23)C=C[C@@H]1OC(C)=O,-0.47,0.141,-0.0218,0.448,0.57,-0.147,0.18,-0.513 (inactive),0.476,0.163
CC[C@@H](c1ccccc1)n1c(=O)n2n(c1=O)[C@H]1[C@H](O)[C@@H]3O[C@@H]3C(=O)[C@H]1CC2,-0.66,-0.283,-0.103,0.335,0.395,-0.0023,-0.088,0.327 (inactive),0.0182,0.0373
C[C@H]1COC(=O)[C@@H]2CCCN2C(=O)[C@@H](C)COC(=O)[C@H](Cc2ccccc2)NC1=O,-0.596,0.142,-0.183,0.525,0.731,-0.147,0.184,-0.0297 (inactive),0.761,-0.0645
COc1ccc(O[C@H]2C=C[C@@H](c3ccccc3)O[C@@H]2COC(=O)CCC(C)=NOC(C)CN2CCCc3nc(C)c(C)cc32)cc1 (stereo not given in full),-0.451,-0.395,-0.062,0.623,0.571,0.858,0.967,-0.863 (inactive),0.506,-0.199
CC(C)CON=C1C[C@@H](O)[C@@H](O)[C@@H]2[C@@H]3C(=O)N(C[C@@H]4CCCO4)C(=O)[C@@H]3CC[C@@H]12,-0.308,-0.0385,-0.132,0.0654,-0.489,-0.672,-0.321,-0.108 (inactive),-0.271,-0.0994
CC(C)=CCCC(C)=CCON=C1C[C@@H](O)[C@@H](O)[C@@H]2[C@@H]3C(=O)N(Cc4ccccc4)C(=O)[C@@H]3CC[C@H]12,-0.402,-0.0325,-0.0263,0.734,0.686,0.774,1.06,0.134 (inactive),0.342,-0.305
CC(C)=NOC[C@@H](C)[C@H](OCc1ccccc1)C(C)C,0.245,-0.381,-0.147,-0.303,-0.885,-0.277,-0.372,0.755 (inactive),-0.21,0.163
COc1ccc(COC(=O)NN=C2C[C@@H](O)[C@@H](O)[C@@H]3[C@@H]4C(=O)N(Cc5ccccc5)C(=O)[C@@H]4CC[C@H]23)cc1,1.51,0.111,-0.0574,0.009,-0.234,-0.318,-0.411,0.319 (inactive),1.39,-0.284
CCOC(=O)[C@H](CC(C)C)NC(=O)CCC1CC(OC(=O)NCc2ccc3c(c2)OCO3)CC2(CCCC(COC(=O)NCc3cccc(C(F)(F)F)c3)O2)O1 (stereo not given in full),-0.109,-0.249,-0.0841,0.371,0.421,0.0839,0.445,0.31 (inactive),0.0884,-0.0994
COC(=O)CC=C[C@@H](C)[C@@H]1C=C[C@H](O)[C@@H](CO)O1,-0.202,0.124,-0.106,0.376,0.432,-0.196,-0.0778,-0.163 (inactive),0.225,-0.176
C[C@@H](ON=C1[C@H]2CCn3c(=O)n(-c4ccccc4)c(=O)n3[C@H]2[C@H](O)[C@@H]2O[C@H]12)c1cn([C@@H]2COC[C@H]2O)nn1,-0.648,0.653,-0.0529,0.35,0.213,0.406,0.261,1.15 (inactive),0.236,0.0274
CCC1=NOC(CCC2CC(OC(=O)NCc3cccc4c3OCO4)CC3(CCCC(COC(=O)NCCc4ccccc4OC)O3)O2)C1 (stereo not given),-0.173,0.13,-0.0466,0.504,0.608,0.796,0.793,1.02 (inactive),0.243,-0.151
O=C(NN=C1C[C@@H](O)[C@@H](O)[C@@H]2[C@@H]3C(=O)N(C4CCCCC4)C(=O)[C@@H]3CC[C@H]12)OCc1ccccc1,1.01,0.553,0.0679,0.0977,1.1,-0.131,-0.287,-0.242 (inactive),0.324,-0.558
COc1ccc(COC(=O)NN=C2C[C@@H](O)[C@@H](O)[C@@H]3[C@@H]4C(=O)N(c5cccc(Oc6ccccc6)c5)C(=O)[C@@H]4CC[C@@H]23)cc1,0.809,-0.107,-0.0363,-0.135,-0.423,-0.0521,-0.265,0.331 (inactive),0.88,0.262
COC(=O)NCC=Cc1nc(CCCO)co1,-0.596,0.273,-0.0174,0.525,0.623,0.177,0.414,-0.435 (inactive),0.0512,-0.287
COC(=O)[C@H](C)NC(=O)CCC1CC(OC(=O)NCc2ccc3c(c2)OCO3)CC2(CCCC(COC(=O)NCC(c3ccccc3)c3ccccc3)O2)O1 (stereo not given in full),-0.686,0.7,-0.0541,1.17,0.994,0.682,1.28,2.96 (inactive),0.132,0.0201
C#CCCCON=C1C[C@@H](O)[C@@H](O)[C@@H]2[C@@H]3C(=O)N(CC)C(=O)[C@@H]3CC[C@@H]12,-0.572,0.278,-0.143,0.722,0.656,0.614,0.636,-0.0351 (inactive),0.276,0.235
COc1ccc(O[C@@H]2[C@H](O)CO[C@@H]2C=Cc2ccccc2)cc1,-0.277,0.232,-0.0482,0.336,-0.0587,0.46,0.102,-0.136 (inactive),0.0116,0.281
CC(C)C[C@H](NC(=O)CCC1CC(OC(=O)NCc2cccc3ccccc23)CC2(CCCC(COC(=O)NCc3ccccc3)O2)O1)C(=O)NCC(c1ccccc1)c1ccccc1 (stereo not given in full),-0.572,0.139,-0.113,0.618,1.35,0.438,1.2,0.244 (inactive),0.289,0.238
COC(=O)CC=C[C@H](C)[C@@H](OCc1cccc(Br)c1)[C@@H](C)[C@H](OC)C1CCCCC1,-0.191,0.451,-0.245,0.106,-0.723,0.419,-0.3,1.23 (inactive),-0.118,0.0024
COC(=O)CC=C[C@@H](C)[C@@H](C=NO[C@@H]1O[C@H](COC(C)=O)[C@@H](OC(C)=O)[C@H](OC(C)=O)[C@H]1OC(C)=O)NS(=O)(=O)c1ccc(C)cc1,-0.486,0.969,-0.158,0.367,1.11,-0.993,-1.37,-0.443 (inactive),0.068,-0.0645
COc1cccc([C@H]2Oc3ccc(OC)cc3C(=NO[C@@H]3O[C@H](COC(C)=O)[C@@H](OC(C)=O)[C@H](OC(C)=O)[C@H]3OC(C)=O)[C@@H]2O)c1,-0.533,0.974,-0.116,0.326,0.842,-0.62,-0.782,1.59 (inactive),0.198,0.0972
